# Assay results published in PubChem BioAssay.
# Test: basal RPMI8226 viability, no added stimulus, profiling panel, cell-based, calcein-AM fluorescence, 48 h, PK04 Diversity Set (AID 1166);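 also: cells grown under basal conditions without added stimulus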
# Details: RPMI8226 myeloma viability, higher = more signal
# Also: test concentration not given here.
row,SMILES,z-score
1,CC1CC/C=C\[C@H]2OC34C=CCN(Cc5ccccc5)C(=O)[C@H]3N(CCCO)C(=O)[C@@H]4C2C(=O)O1 (stereo partly drawn),0.197
2,C=CC(=C)[C@H]1Oc2ccccc2S(=O)(=O)N2CCC[C@@H]12,-1.64
3,COCCOC(=O)N1C(=O)[C@@]2(c3cc(C#CC4(O)CCCCCC4)ccc31)[C@H](c1ccc(OCCO)cc1)N1[C@H](c3ccccc3)[C@H](c3ccccc3)OC(=O)[C@H]1[C@@H]2C(=O)N1CCN(c2ncccn2)CC1,0.182
4,COc1ccc(CCNC(=O)[C@@]2(C)c3ccccc3C(=O)N(C(C)C)[C@H]2c2ccc(CO)cc2)cc1,-0.974
5,CC1(C)C2C=C(C(O)C3C=CC4C(=O)NC(=O)C4N3Nc3ccc(Cl)cc3Cl)C[C@@H]1C2 (stereo partly drawn),-4.1
6,O=C1N(Cc2ccccc2)c2ccccc2[C@@H]2OC(c3ccc(OCCCO)cc3)=N[C@]12CCS(=O)(=O)c1ccccc1,0.144
7,COc1cc(COC(C)=O)ccc1OC(C)=O,-1.49
8,O=C(OCc1ccccc1)C1=CCC2c3[nH]c4ccccc4c3C(=O)C1N2S(=O)(=O)c1ccccc1[N+](=O)[O-] (stereo not drawn),-0.286
9,O=C(NC1CC1)[C@@H]1c2ccccc2C(=O)N(Cc2ccccc2Cl)[C@H]1c1ccc(CO)cc1,0.97
10,C[N+](C)(C)CCCCNC(=O)[C@H]1C[C@H]2C(=O)N3CCC[C@H]3C(=O)N2[C@H]1c1cccc(OCCO)c1,0.157

# Test: basal HepG2 mitochondrial membrane potential changes, profiling panel, cell-based, JC-1 fluorescence, 24 h, 100 nL compound (AID 1167)
# Details: higher = more signal
row,SMILES,z-score
1,CO[C@H]1O[C@H](CO)[C@@H](OC(=O)Nc2ccc(C(F)(F)F)cc2)[C@H](OC(=O)Nc2ccc3c(c2)OCO3)[C@@H]1OC(=O)Nc1ccc2c(c1)OCO2,-1.62
2,COCCOC(=O)N1C(=O)[C@@]2(c3cc(C#Cc4ccc(OC)cc4)ccc31)[C@H](c1ccc(O)cc1)N1[C@H](c3ccccc3)[C@H](c3ccccc3)OC(=O)[C@H]1[C@@H]2C(=O)N1CCc2cc(OC)c(OC)cc2C1,0.793
3,CCC(CC)C(O)C1C=CC2C(=O)NC(=O)C2N1Nc1ccccn1 (stereo not drawn),-0.29
4,CN1C(=O)C2C=CC(C(O)C3CC=CCC3)N(N(c3ccccc3)c3ccccc3)C2C1=O (stereo not drawn),-0.77
5,COc1cc2c(cc1OC)CN(C(=O)[C@H]1[C@@H]3C(=O)O[C@@H](c4ccccc4)[C@@H](c4ccccc4)N3[C@@H](c3ccc(O)cc3)[C@]13C(=O)Nc1ccc(C#CCCO)cc13)CC2,-1.46
6,CCN(CC)c1ccc(N2CC=CC34O[C@@H]5C=CCCOC(=O)C5[C@H]3C(=O)N(CCCCCCO)[C@@H]4C2=O)cc1 (stereo partly drawn),0.432
7,Cc1ccc(S[C@]2(C(=O)O)CC(=O)N(C(C)C)[C@@H]2c2ccc(CO)cc2I)cc1,0.0957
8,C=CCNC(=O)[C@H]1[C@@H]2C(=O)O[C@@H](c3ccccc3)[C@@H](c3ccccc3)N2[C@@H](c2ccccc2OCCO)[C@]12C(=O)Nc1ccc(C#CCCO)cc12,-0.651
9,C=C(CC1([C@@H](NP(=O)(c2ccccc2)c2ccccc2)[C@H]2C[C@@H]2CCCC)CC1)c1ccccc1,-2.48
10,O=C1C[C@@](C(=O)NCCN2CCOCC2)(c2ccc([N+](=O)[O-])cc2)[C@@H](c2ccc(CO)cc2)N1CC12CC3CC(CC(C3)C1)C2,-2.04
11,CC(C)[Si](C#Cc1ccc(Oc2ccccc2)cc1)(O[Si](C#Cc1ccc(Oc2ccccc2)cc1)(C(C)C)C(C)C)C(C)C,-0.683
12,O=C(NCCO)C1=C[C@H](Oc2ccccc2I)[C@@H](O)[C@H](N(Cc2ccco2)C(=O)Cc2ccccc2)C1,-0.217
13,COc1ccc(C#Cc2ccc3c(c2)[C@]2(C(=O)N3)[C@H](C(=O)Nc3nc4ccccc4s3)[C@H]3C(=O)O[C@H](c4ccccc4)[C@H](c4ccccc4)N3[C@@H]2c2ccc(O)cc2)cc1,-3.71
14,C=CCOC(=O)[C@H]1[C@@H]2C(=O)O[C@@H](c3ccccc3)[C@@H](c3ccccc3)N2[C@@H](c2ccc(OCCOC(=O)[C@@H]3C[C@@H]4C(=O)N[C@@H](CCCCNC(C)=O)C(=O)N4[C@@H]3c3ccc(O)cc3)cc2)[C@]12C(=O)Nc1ccccc12,-1.7
15,COC(=O)[C@H](Cc1ccccc1)N[C@@H](/C=C/C1CC1)[C@H](O)Cc1ccccc1,-0.908
16,CC(C)N1C(=O)[C@@]2(Cc3ccccc31)c1ccccc1C(=O)N(Cc1ccccc1Cl)[C@H]2c1ccc(CO)cc1,0.407
17,COC(=O)c1c(CC[C@@H](CO)NC(=O)NCCn2cc(C3(O)CCCC3)nn2)oc(C(C)=O)c1C(=O)OC,-0.0184
18,Cc1ccc(S[C@]2(C(=O)NCCCN(C)C)CC(=O)N(Cc3cc(C(F)(F)F)cc(C(F)(F)F)c3)[C@@H]2c2ccc(CO)cc2)cc1,0.263
